Screens: PubChem BioAssay, The Scripps Research Institute Molecular Screening Center
TEAD-YAP inh – TEAD-YAP interaction inhibition, primary screen, TEAD-YAP interaction inhibitor project, luminescence, HEK-TIYL cells. TEAD-Gal4/YAP UAS-luciferase luminescence. inhibition, % at 9.12 µM. 640,000 compounds, 1.4% hits. AID 1259422, 2018; in the data active = inhibition above about 32%;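 also: 0% = median of test compound wells and 100% = reference inhibitor wells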
GPR151 ag – activators of human GPR151, primary screen, cell-based, PathHunter beta-arrestin, luminescence; 650,000 compounds, 1% hits; PathHunter beta-arrestin GPR151 cells; AID 1508602, 2020; activation, % at 11.2 µM; in the data active = activation above about 4.9%;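 also: 0% = median of compound wells and 100% = cells with positive control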
Target sequence (Q8TDV0 whole entry, looked up): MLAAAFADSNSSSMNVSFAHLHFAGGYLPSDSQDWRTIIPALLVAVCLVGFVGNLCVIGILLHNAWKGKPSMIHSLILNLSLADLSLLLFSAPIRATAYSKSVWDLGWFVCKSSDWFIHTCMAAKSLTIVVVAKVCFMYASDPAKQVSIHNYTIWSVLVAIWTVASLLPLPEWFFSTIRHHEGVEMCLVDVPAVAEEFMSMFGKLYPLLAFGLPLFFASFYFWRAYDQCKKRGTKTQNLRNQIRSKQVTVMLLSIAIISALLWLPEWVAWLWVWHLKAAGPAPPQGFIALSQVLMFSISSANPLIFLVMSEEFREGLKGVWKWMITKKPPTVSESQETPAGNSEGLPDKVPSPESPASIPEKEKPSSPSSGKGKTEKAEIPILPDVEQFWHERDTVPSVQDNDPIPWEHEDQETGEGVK
FBW7 activator – FBW7 E3 ligase activators, primary screen, biochemical, AlphaScreen, human; AlphaScreen FBW7–phospho-cyclin E peptide binding, activator screen; normalized activity (activation), % at 26.1 µM; 650,000 compounds, 0.13% hits; AID 1259310, 2017; in the data active = normalized activity above about 1.9%;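 also: purified mutant Fbw7 with reduced substrate affinity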
MITF primary – MITF inhibitors, primary screen, biochemical, AlphaScreen, human; inhibition, % at 2.6 µM; 650,000 compounds, 0.91% hits; AID 1259374, 2018; AlphaScreen MITF homodimerization, bead proximity signal; Microphthalmia-associated transcription factor (Homo sapiens), O75030; in the data active = inhibition above about 50%;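 also: 0% = vehicle wells with protein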
* marks the source's active call; other numbers are inactive results. This is a sample that favours compounds with a hit; in the whole collection about 3.4% have one here.

How did CC(=O)c1ccc(Nc2c(C)n(C)n(-c3ccccc3)c2=O)cc1 do in these assays?
TEAD-YAP inh: -2; GPR151 ag: 1; FBW7 activator: 0; MITF primary: -1

How did COc1ccc(C(NC(=O)c2ccccc2)c2ccc3cccnc3c2O)cc1 (centres undefined) do in these assays?
TEAD-YAP inh: 38*; GPR151 ag: -1; FBW7 activator: -1; MITF primary: 46

Results for Cc1cc(C)c(C(=O)Nc2ccc3c(c2)OCCO3)c(C)c1 ?
TEAD-YAP inh: -8; GPR151 ag: 0; FBW7 activator: 0; MITF primary: -3

Results for CCn1c(=O)n(CC(=O)Nc2ccccc2OC)c(=O)c2ccccc21 ?
TEAD-YAP inh: 14; GPR151 ag: -1; FBW7 activator: 0; MITF primary: 9

How did Cc1ccc(-c2nnc(N3CCN(C(=O)CN4CCCC4)CC3)c3ccccc23)cc1 do in these assays?
TEAD-YAP inh: 1; GPR151 ag: 1; FBW7 activator: 0; MITF primary: 8

What do the screens show for `O=C(Nc1sc2c(c1C(=O)O)CCCC2)c1ccccc1F`?
TEAD-YAP inh: 52*; GPR151 ag: -6; FBW7 activator: 0; MITF primary: 10

How did CCOc1cc(/C=C2/C(=O)ON=C2C)ccc1O do in these assays?
TEAD-YAP inh: 14; GPR151 ag: 1; FBW7 activator: 0; MITF primary: 50

Results for CC(C)N(CCNc1nc(Nc2nccc3ccccc23)nc2c1ncn2C(C)C)C(C)C ?
TEAD-YAP inh: 50*; GPR151 ag: -1; FBW7 activator: 0; MITF primary: 20

Results for CC(C)CC(C(=O)N1CCCCCC1)N1Cc2ccccc2C1=O (centres undefined) ?
TEAD-YAP inh: 4; GPR151 ag: 0; FBW7 activator: 0; MITF primary: 0

Results for CC(=O)c1oc2ccc3c(C)cc(=O)oc3c2c1C ?
TEAD-YAP inh: 2; GPR151 ag: 0; FBW7 activator: 0; MITF primary: 3

What do the screens show for `CC(C)(C)c1ccc(OCCCN2CCOCC2)cc1`?
TEAD-YAP inh: -21; GPR151 ag: 0; FBW7 activator: 0; MITF primary: 0

How did Cc1ccc(NC(=O)N2CCCC2C(=O)Nc2ccccc2C)cc1 (centres undefined) do in these assays?
TEAD-YAP inh: 0; GPR151 ag: 0; FBW7 activator: 6.3*; MITF primary: 0

Results for Nc1c(C(=O)Nc2nccs2)sc2nc3c(cc12)CCC3 ?
TEAD-YAP inh: 56*; GPR151 ag: -1; FBW7 activator: 0; MITF primary: 3

How did CNC(=O)c1ccccc1Nc1cc(NC(=O)Cc2c(Cl)cccc2Cl)ncc1C(F)(F)F do in these assays?
TEAD-YAP inh: 56*; GPR151 ag: -1; FBW7 activator: 0; MITF primary: 12

What do the screens show for `CCCCC1=NN2C(=N)/C(=C/c3ccc(OCCOc4ccc(C)cc4C)c(OC)c3)C(=O)N=C2S1`?
TEAD-YAP inh: 0; GPR151 ag: -1; FBW7 activator: 0; MITF primary: -7

Results for O=C(CCl)Nc1ccc(Cl)c(C(F)(F)F)c1 ?
TEAD-YAP inh: 39*; GPR151 ag: 2; FBW7 activator: 0; MITF primary: -1

How did Cc1cc(NC(=O)Nc2ccccc2)ccc1N1CCCCC1=O do in these assays?
TEAD-YAP inh: 37*; GPR151 ag: -10; FBW7 activator: 0; MITF primary: -7

Results for Cc1cc(Br)ccc1OCC(=O)Nc1ccc(Cl)cn1 ?
TEAD-YAP inh: -25; GPR151 ag: 0; FBW7 activator: 0; MITF primary: 17

How did O=C(CC1CCCC1)Nc1cccc(N2CCC(N[C@H]3CCCCNC3=O)CC2)c1 do in these assays?
TEAD-YAP inh: 11; GPR151 ag: -1; FBW7 activator: 0; MITF primary: 10

What do the screens show for `O=C(NC1CC1)c1ccc(CNS(=O)(=O)c2ccc(Cl)cc2)cc1`?
TEAD-YAP inh: -20; GPR151 ag: 0; FBW7 activator: 0; MITF primary: -6

How did c1ccc(Nc2nc(Nc3cccnc3)nc3nc[nH]c23)cc1 do in these assays?
TEAD-YAP inh: 58*; GPR151 ag: 1; FBW7 activator: 0; MITF primary: -4

How did COc1cc(/C=N/Nc2ccccn2)cc(OC)c1OC do in these assays?
TEAD-YAP inh: -25; GPR151 ag: 1; FBW7 activator: 0; MITF primary: 8

What do the screens show for `Cc1cccc(N(C)c2ccnc3c(-c4ccc(N)cc4)cnn23)c1`?
TEAD-YAP inh: 56*; GPR151 ag: 0; FBW7 activator: 0; MITF primary: 18

Results for COc1cc(OC)cc(C(=O)NN=C2CCN(C)CC2)c1 ?
TEAD-YAP inh: 51*; GPR151 ag: 1; FBW7 activator: 0; MITF primary: 18

How did Cc1c(O)ccc(/C=N/Nc2ncccc2[N+](=O)[O-])c1O do in these assays?
TEAD-YAP inh: 71*; GPR151 ag: -9; FBW7 activator: 0; MITF primary: -5

How did CC(C(=O)N1CCCC1)N1C(=O)c2cccc3cccc1c23 (centres undefined) do in these assays?
TEAD-YAP inh: -9; GPR151 ag: 3; FBW7 activator: 0; MITF primary: 4

What do the screens show for `Cc1[nH]c2ccccc2c1C(=O)/C(C#N)=C/c1ccc(N(C)CCO)cc1`?
TEAD-YAP inh: 38*; GPR151 ag: 1; FBW7 activator: 0; MITF primary: 13

Results for COc1ccc2c(c1)CC(C(=O)Nc1ccc(-c3cn[nH]c3)cc1OCCCO)CO2 (centres undefined) ?
TEAD-YAP inh: -1; GPR151 ag: 2; FBW7 activator: 0; MITF primary: 17

What do the screens show for `CCC(=O)Nc1ccccc1C(=O)Nc1ccc(C(=O)O)cc1`?
TEAD-YAP inh: 3; GPR151 ag: 0; FBW7 activator: 0; MITF primary: 7

Results for NC(=O)c1ccc(-c2nc(NCc3cccnc3)c3ncn(-c4ccsc4)c3n2)cc1 ?
TEAD-YAP inh: 51*; GPR151 ag: 0; FBW7 activator: 0; MITF primary: -1

What do the screens show for `COc1ccc(CCNC(=O)Nc2cccc3ccccc23)cc1`?
TEAD-YAP inh: -6; GPR151 ag: -1; FBW7 activator: 0; MITF primary: 16

How did COC(=O)C1=C(O)/C(=C\c2cc(C)n(-c3cc(Cl)ccc3C)c2C)N=C1C do in these assays?
TEAD-YAP inh: 0; GPR151 ag: 0; FBW7 activator: 0; MITF primary: -12

What do the screens show for `COCc1cc(CN2CCCC2)c(O)c2ncccc12`?
TEAD-YAP inh: 81*; GPR151 ag: 1; FBW7 activator: -1; MITF primary: 100*

How did O=C1CSc2ccc(C(=O)NC3CCCc4ccccc43)cc2N1 (centres undefined) do in these assays?
TEAD-YAP inh: 58*; GPR151 ag: -1; FBW7 activator: 0; MITF primary: 2

Results for COc1cc(C)c(/C=C2/C(=O)NC(=O)N(Cc3ccco3)C2=O)cc1C(C)C ?
TEAD-YAP inh: -5; GPR151 ag: 0; FBW7 activator: 0; MITF primary: 69*
